Screening results as filed in PubChem BioAssay.
FAS-TE inh: inhibitors of human fatty acid synthase thioesterase domain; P49327; recombinant FAS-TE, OMFH fluorogenic substrate, fluorescence endpoint; inhibition, % at 15 µM; 360,000 compounds, 0.67% hits;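 active = compounds whose normalised, plate-corrected inhibition of enzyme fluorescence in the single-dose primary screen is 50% or more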;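 note: 0% = DMSO with enzyme and 100% = substrate without enzyme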
CRFR2-BP antag: antagonists of CRF-binding protein/CRF-R2 receptor complex; HEK293 CRF-R2/CRF-BP, CRF-induced calcium fluorescence; inhibition, % at 11.8 µM; 350,000 compounds, 0.59% hits;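 active = inhibition of the ligand-induced calcium signal above about 50% at the single tested concentration, limit read from the data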
NadD block: blocks S. aureus nicotinate mononucleotide adenylyltransferase; purified NadD enzyme, colorimetric absorbance read-out; inhibition, % at 20 µM; 360,000 compounds, 0.78% hits; in the data active = inhibition above about 26%
NRP1-CendR mod: NRP-1/CendR interaction modulation; inhibition, % at 25 µM; FAM-RPARPAR peptide binding to NRP-1, fluorescence polarization; 360,000 compounds, 0.85% hits;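 active = inhibition or corrected inhibition above about 18%, plus a signal ratio from 0.5 to 1.5, limit read from the data, passing the limit was not always enough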
Target sequence (O14786 whole entry, looked up): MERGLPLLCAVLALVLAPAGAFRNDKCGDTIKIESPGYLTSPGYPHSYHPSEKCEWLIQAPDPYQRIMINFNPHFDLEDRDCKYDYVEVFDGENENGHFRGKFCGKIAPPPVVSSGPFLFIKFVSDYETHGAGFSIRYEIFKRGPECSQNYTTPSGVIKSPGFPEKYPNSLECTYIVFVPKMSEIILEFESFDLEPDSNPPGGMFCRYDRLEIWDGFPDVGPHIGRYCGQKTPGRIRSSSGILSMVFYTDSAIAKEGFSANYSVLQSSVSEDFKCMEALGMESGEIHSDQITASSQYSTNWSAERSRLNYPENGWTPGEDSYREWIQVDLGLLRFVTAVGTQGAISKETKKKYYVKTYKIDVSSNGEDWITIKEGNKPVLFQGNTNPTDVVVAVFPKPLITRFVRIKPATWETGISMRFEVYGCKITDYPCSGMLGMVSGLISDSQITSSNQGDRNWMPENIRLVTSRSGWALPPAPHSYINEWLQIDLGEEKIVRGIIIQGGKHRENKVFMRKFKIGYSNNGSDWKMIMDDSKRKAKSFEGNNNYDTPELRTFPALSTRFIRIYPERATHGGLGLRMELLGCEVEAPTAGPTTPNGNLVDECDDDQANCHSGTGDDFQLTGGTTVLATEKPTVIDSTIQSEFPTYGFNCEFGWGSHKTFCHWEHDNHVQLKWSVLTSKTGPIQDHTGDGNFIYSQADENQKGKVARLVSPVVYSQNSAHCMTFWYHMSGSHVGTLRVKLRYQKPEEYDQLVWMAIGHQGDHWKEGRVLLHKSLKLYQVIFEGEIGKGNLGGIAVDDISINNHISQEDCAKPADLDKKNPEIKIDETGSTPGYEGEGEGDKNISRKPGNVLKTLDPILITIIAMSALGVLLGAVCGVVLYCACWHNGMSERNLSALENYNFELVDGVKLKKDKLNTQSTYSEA
Myeloid diff 2: compounds promoting myeloid differentiation. 360,000 compounds, 1% hits. AID 624256. ER-HoxA9 myeloid progenitors, lysozyme-GFP differentiation, flow cytometry. calls only at 10 µM;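 active = normalized GFP-positive differentiation at or above the plate's own cutoff, the solvent-only control mean plus 3 SD; inconclusive = no clear call, values can overlap the other calls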;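 note: cells exposed to compound for four days before flow analysis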
FAS-TE inh conf: FAS thioesterase (human) inhibition, confirmation | shares compounds with FAS-TE inh | recombinant FAS-TE, OMFH fluorogenic substrate, fluorescence | inhibition, % at 15 µM | 2,300 compounds, 45% hits | AID 624325;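 active = compounds inhibiting the enzyme by at least 50% at 15 µM in any one of the replicates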;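 note: 0% = enzyme with DMSO only and 100% = wells lacking enzyme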
NadD conf: confirmation of Staphylococcus aureus NadD inhibitors | inhibition, % at 20 µM | purified S. aureus NadD, colorimetric enzyme assay | shares compounds with NadD block | 2,000 compounds, 13% hits | AID 624309; in the data active = inhibition mostly above about 42%, no sharp cut-off; inactive = mostly below about 42%
* hit, by the source's call; i = inactive; ? = inconclusive; . = no result given; ! = a repeat was not active. The list is not random: actives were taken first. Their share in the collection is about 3.6%.

SMILES | FAS-TE inh | CRFR2-BP antag | NadD block | NRP1-CendR mod | Myeloid diff 2 | FAS-TE inh conf | NadD conf
Cc1ccc(C(=O)Nc2ccccc2N2CCCCC2)cc1[N+](=O)[O-] | 46 | -7 | -1 | 6 | i | . | .
Cc1cccc(C(O)c2cnc(C)n2Cc2ccccc2)c1 (stereo not given) | -4 | -6 | -5 | -4 | i | . | .
Cn1c(SCC(=O)N2c3ccccc3CCc3ccccc32)nnc1-c1cc2ccccc2cc1O | 67* | 32 | 56* | -8 | i | 9 | 52*
Cc1ccc2nc(/N=C(\N)NC(=O)N3c4ccccc4Sc4ccccc43)nc(C)c2c1 | 55* | 38 | 31* | -16 | i | -5 | 6
Cc1ccc(-c2nnc(SCC(=O)N/N=C/c3c(C)nn(-c4ccccc4)c3C)n2-c2ccc(C)cc2)cc1 | 62* | 20 | 30* | 3 | i | 16 | 15
Cc1ccc2[nH]c(C)c(CCNC(=O)c3cc4cc([N+](=O)[O-])ccc4oc3=O)c2c1 | 19 | 10 | 33* | -11 | i | . | 5
Oc1ccc(C[C@H]2CNC(=S)N2CC2CCCN2C[C@H](Cc2ccccc2)N2C[C@H](Cc3ccc(O)cc3)N(CC3CCCCCC3)C2=S)cc1 (stereo not given in full) | -74 | -11 | 48* | -3 | i | . | 21
Cc1sc(NC(=O)Cc2ccc3c(c2)OCO3)nc1-c1ccc2c(c1)CCN2C(=O)c1ccccc1F | 81* | 30 | 37* | 6 | i | 14 | 20
O=C(N/N=C/c1cccc([N+](=O)[O-])c1)c1ccc2c(c1)OCCO2 | 11 | 14 | 0 | 6 | i | . | .
Cc1ccccc1Oc1ccc2c(c1)[C@@H]1C[C@H](N(C)C(=O)NC3CCCCC3)[C@H]([C@H](C)O)C(=O)N1CC2 | 10 | 1 | 0 | 8 | i | . | .
O=C(CNC(=O)OCc1ccccc1)OC(c1ccccc1)c1ccccc1 | 17 | 8 | 1 | -3 | i | . | .
COc1ccc2c(c1)c(=O)oc1cc(OCC(=O)N3CCCC(C)C3)ccc12 (stereo not given) | 9 | -42 | 2 | 1 | i | . | .
O=C(COc1nsnc1N1CCOCC1)Nc1ccc(Cl)cc1 | -3 | 8 | 6 | -10 | i | . | .
CCOc1ccc(CCN2C(=O)C(=O)N([C@@H](Cc3ccc(O)cc3)CN3CCC[C@@H]3CN3C(=O)C(=O)NC[C@@H]3Cc3ccccc3)C[C@@H]2Cc2ccccc2)cc1 | 12 | -8 | 29* | 0 | i | . | 43
NC(=O)[C@H]1CC2(CC(c3cccc(NC(=O)COc4ccc(Cl)cc4)c3)=NO2)CN1C(=O)C(c1ccccc1)c1ccccc1 (stereo not given in full) | 73* | -3 | 33* | -14 | i | 21 | 33
Cc1cc2nc(/N=C(\N)NC(=O)N3c4ccccc4Sc4ccccc43)nc(C)c2cc1C | 62* | 2 | 27*! | -3 | i | 14 | 8
COc1cccc(OC)c1C(=O)OCc1c(-c2ccccc2)ncc2ccccc12 | 19 | -5 | 16 | 5 | i | . | .
Cc1ccc(S(=O)(=O)Nc2cccc(-c3ccc(N4CCCCCC4)nn3)c2)cc1 | 59* | -1 | 34* | 13 | i | 52* | 21
COc1cccc(-c2nnc3sc(-c4ccccc4)nn23)c1 | -8 | 2 | 0 | 5 | i | . | .
Nc1cc([N+](=O)[O-])cc2oc(-c3ccccc3)cc12 | 18 | 4 | -2 | -39 | i | . | .
COc1ccc(-c2csc(NC(=O)c3ccc(S(=O)(=O)N4CCc5ccccc5C4)cc3)n2)c(OC)c1 | 37 | -13 | 17 | 1 | i | . | .
CC(C)(C)OC(=O)N1CCC(Cc2cc(-c3ccccc3)no2)(C(=O)O)CC1 | -2 | -5 | 0 | -2 | i | . | .
Cc1ccsc1C(=O)OCC(=O)N1C(C)CCCC1C (stereo not given) | -4 | -3 | -3 | -2 | i | . | .
Cc1ccc(S(=O)(=O)Nc2ccccc2C(=O)Nc2nc(-c3ccc(F)cc3)cs2)cc1 | 56* | 77* | 32* | 6 | i | 58* | 48*
Cc1cc(C)c2nc(NC(=O)c3cccc(S(=O)(=O)N4CCc5ccccc54)c3)sc2c1 | 70* | 5 | 44* | 8 | i | 8 | 0
SMILES | FAS-TE inh | CRFR2-BP antag | NadD block | NRP1-CendR mod | Myeloid diff 2 | FAS-TE inh conf | NadD conf
O=C1c2ccc(-c3ccc(Cl)c(C(F)(F)F)c3)cc2S(=O)(=O)c2cccc(C(=O)N3CCN(c4ncc(Br)cn4)CC3)c21 | 69* | 5 | 52* | 14 | i | 11 | 1
CCc1nc2c(OCCOc3ccc(F)cc3)cccn2c1N(C=O)Cc1ccc(OC)cc1 | 16 | . | 11 | -12 | i | . | .
COc1ccc([N+](=O)[O-])cc1NC(=O)CC1SC(=Nc2cccc(C)c2C)N(/N=C/c2cccc(OC)c2OC)C1=O (stereo not given) | 87* | 2 | 35*! | 3 | i | 8 | 20
Cc1cccc(NS(=O)(=O)c2ccc3[nH]c(=O)cc(C(=O)OC(C)C(=O)Nc4ccc([N+](=O)[O-])cc4)c3c2)c1 (stereo not given) | 87* | -1 | 43* | 12 | i | 93* | 41
O=c1[nH]c(C2CCCN(S(=O)(=O)c3cccc(Cl)c3)C2)nc2c1nnn2Cc1ccc2c(c1)OCCO2 (stereo not given) | 54* | 11 | 58* | 0 | i | 16 | 57*
Cc1cccn2c(=O)c3cc(S(=O)(=O)c4ccc(Br)cc4)c(=N)n(C4CCCCC4)c3nc12 | 51* | -10 | 27* | 3 | ? | 7 | 22
O[C@@H]1C[C@H](c2ccc(Cl)cc2)N(Cc2cccs2)C[C@H]1n1cc(-c2ccc(F)cc2)nn1 | -2 | 10 | -2 | -49 | i | . | .
CCCCCCCCC(c1nc2ccccc2[nH]1)N1CCN=C(c2ccccc2)C1=O (stereo not given) | 18 | . | -3 | 0 | i | . | .
O=C(O)c1ccc(-c2noc(-c3ccccc3C(F)(F)F)n2)cc1 | -14 | -8 | 1 | -18 | i | . | .
Cc1ccc(-n2[nH]c(C)c(/C=N/Nc3ccc([N+](=O)[O-])cc3[N+](=O)[O-])c2=O)cc1C | 55* | 85* | 37* | 41* | i | 41* | 12
CC(C)CC1C(=O)N(Cc2cn(CCC3OCCO3)nn2)CCS(=O)(=O)N1Cc1ccc(-c2ccncc2)cc1 (stereo not given) | 0 | 1 | 8 | 0 | i | . | .
CCN(CC)c1ccc(NC(=O)Cn2c(C(C)NC(=O)c3ccc(C)cc3)nc3ccccc32)cc1 (stereo not given) | -14 | 27 | 34* | 8 | i | . | 2
